Consider 6 molecules from PubChem BioAssay (EPA / NIEHS).

Read-out in experiment [1]: Macrophage colony-stimulating factor (MCSF), CSF1 (gene 1435)
The experiment in a line: BSK_hDFCGF_MCSF: BioMAP Diversity Plus: hDFCGF Assay for Macrophage colony-stimulating factor (MCSF) Biomarker Activity (AID 2283060). Particulars: primary human foreskin fibroblasts; actives raise or lower the signal. The essentials: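 Human foreskin primary fibroblasts were treated with test chemical for 24 h, and M-CSF was then measured by ELISA. Data were fitted bidirectionally against DMSO as the negative control and activity baseline.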

Experiment [2] is described as follows: BSK_hDFCGF_SRB: Viability Assessment in the BioMAP Diversity Plus: hDFCGF Assay (AID 2283061).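 Note: cells exposed to compound for 24 h before the read.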 As to conditions: primary human foreskin fibroblasts. A digest of the protocol: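 Human foreskin primary fibroblasts were treated with compound and assessed 24 h after dosing. Total protein was measured by sulforhodamine B staining (0.1% SRB after 10% TCA fixation, 560 nm read) as a cytotoxicity marker, with bidirectional fitting against DMSO baseline.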

Read-out in experiment [3]: TIMP metallopeptidase inhibitor 1 (TIMP1), TIMP1 (gene 7076)
Description: BSK_hDFCGF_TIMP1: BioMAP Diversity Plus: hDFCGF Assay for TIMP metallopeptidase inhibitor 1 (TIMP1) Biomarker Activity (AID 2283062). Particulars: primary human foreskin fibroblasts; actives raise or lower the signal. The essentials: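 Primary human foreskin fibroblasts in the hDFCGF system were dosed with compound for 24 h, then TIMP-1 was measured by ELISA. Activity was fitted bidirectionally relative to DMSO control; parallel SRB staining assessed cytotoxicity.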

Read-out in experiment [4]: Monokine induced gamma interferon (MIG), CXCL9 (gene 4283)
The experiment in a line: BSK_hDFCGF_MIG: BioMAP Diversity Plus: hDFCGF Assay for Monokine induced gamma interferon (MIG) Biomarker Activity (AID 2283063). As to conditions: primary human foreskin fibroblasts; actives raise or lower the signal. A digest of the protocol:
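ELISA read-out of MIG from primary human dermal fibroblasts 24 h post-dosing. Gain or loss of signal fitted bidirectionally, DMSO as baseline.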

Read-out in experiment [5]: Matrix Metallopeptidase 1 (MMP1), MMP1 (gene 4312)
The experiment in a line: BSK_hDFCGF_MMP1: BioMAP Diversity Plus: hDFCGF Assay for Matrix Metallopeptidase 1 (MMP1) Biomarker Activity (AID 2283064). Particulars: primary human foreskin fibroblasts; actives raise or lower the signal. A digest of the protocol:
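hDFCGF primary fibroblasts (human foreskin); chemical added; 24 h; MMP1 by ELISA; bidirectional fit vs DMSO.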

Read-out in experiment [6]: Vascular cell adhesion molecule 1 (VCAM1), VCAM1 (gene 7412)
The experiment in a line: BSK_hDFCGF_VCAM1: BioMAP Diversity Plus: hDFCGF Assay for Vascular cell adhesion molecule 1 (VCAM1) Biomarker Activity (AID 2283065). Particulars: primary human foreskin fibroblasts; actives raise or lower the signal. The essentials: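 Primary human foreskin fibroblasts (hDFCGF system) were dosed with chemical and VCAM-1 was measured by ELISA 24 h later. Bidirectional curve fitting used DMSO as negative control and activity baseline.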

Read-out in experiment [7]: Plasminogen activator inhibitor-1 (PAI1), SERPINE1 (gene 5054)
Description: BSK_hDFCGF_PAI1: BioMAP Diversity Plus: hDFCGF Assay for Plasminogen activator inhibitor-1 (PAI1) Biomarker Activity (AID 2283066). As to conditions: primary human foreskin fibroblasts; actives raise or lower the signal. A digest of the protocol:
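PAI-1 levels, determined by ELISA, served as the endpoint in human foreskin fibroblast cultures exposed to compound for 24 h, with DMSO as baseline.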

Read-out in experiment [8]: Intercellular Adhesion Molecule 1 (ICAM1), ICAM1 (gene 3383)
Description: BSK_KF3CT_ICAM1: BioMAP Diversity Plus: KF3CT Assay for Intercellular Adhesion Molecule 1 (ICAM1) Biomarker Activity (AID 2283067). As to conditions: primary human keratinocytes with fibroblasts; actives raise or lower the signal. The essentials:
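Human keratinocyte plus foreskin fibroblast primary co-culture was exposed to chemical for 24 h. ICAM-1 was then quantified by ELISA, and the data were fit bidirectionally against DMSO as the negative control and baseline.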

Read-out in experiment [9]: Interferon-gamma inducible Protein 10 (IP10), CXCL10 (gene 3627)
Description: BSK_KF3CT_IP10: BioMAP Diversity Plus: KF3CT Assay for Interferon-gamma inducible Protein 10 (IP10) Biomarker Activity (AID 2283068). Particulars: primary human keratinocytes with fibroblasts; actives raise or lower the signal. A digest of the protocol:
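ELISA read-out of IP-10 after 24 h chemical dosing of human skin primary co-culture (keratinocytes, foreskin fibroblasts). Gain or loss of signal relative to DMSO, bidirectional curve fit.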

Experiment [10] is described as follows: BSK_KF3CT_SRB: Viability Assessment in the BioMAP Diversity Plus: KF3CT Assay (AID 2283069).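 Note: fitted for both signal gain and loss against DMSO baseline.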 Particulars: primary human keratinocytes with fibroblasts. A digest of the protocol: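 Keratinocytes co-cultured with foreskin fibroblasts (human primary); chemical added, 24 h; fix 10% TCA, stain 0.1% SRB, A560. Bidirectional fit vs DMSO.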
Read-out in experiment [11]: Interleukin-1 alpha (IL1a), IL1A (gene 3552)
Description: BSK_KF3CT_IL1a: BioMAP Diversity Plus: KF3CT Assay for Interleukin-1 alpha (IL1a) Biomarker Activity (AID 2283070). Particulars: primary human keratinocytes with fibroblasts; actives raise or lower the signal. The essentials:
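Chemicals were dosed onto co-cultured human keratinocytes and foreskin fibroblasts, IL-1a was quantified by ELISA at 24 h, and activity was fitted in both directions relative to DMSO controls.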

Read-out in experiment [12]: TIMP metallopeptidase inhibitor 2 (TIMP2), TIMP2 (gene 7077)
The experiment in a line: BSK_KF3CT_TIMP2: BioMAP Diversity Plus: KF3CT Assay for TIMP metallopeptidase inhibitor 2 (TIMP2) Biomarker Activity (AID 2283071). As to conditions: primary human keratinocytes with fibroblasts; actives raise or lower the signal. A digest of the protocol: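 Keratinocyte–fibroblast co-culture, 24 h exposure; TIMP-2 ELISA, DMSO-normalised bidirectional fit. Parallel SRB (0.1%, TCA-fixed, 560 nm) total-protein staining gauges cytotoxicity.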

Read-out in experiment [13]: Transforming growth factor beta 1 (TGFb1), TGFB1 (gene 7040)
The experiment in a line: BSK_KF3CT_TGFb1: BioMAP Diversity Plus: KF3CT Assay for Transforming growth factor beta 1 (TGFb1) Biomarker Activity (AID 2283072). As to conditions: primary human keratinocytes with fibroblasts; actives raise or lower the signal. The essentials: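 Signal changes in either direction, relative to DMSO, define activity here. TGF-b1 is read by ELISA from a human keratinocyte-fibroblast co-culture 24 h post-dose.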

Read-out in experiment [14]: C-C motif chemokine 2 (Homo sapiens) (UniProt P13500)
Description: BSK_KF3CT_MCP1: BioMAP Diversity Plus: KF3CT Assay for Monocyte Chemoattractant Protein 1 (MCP1/CCL2) Biomarker Activity (AID 2283073). As to conditions: primary human keratinocytes with fibroblasts; actives raise or lower the signal. The essentials: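 Human keratinocyte plus foreskin fibroblast primary co-culture exposed to chemical for 24 h. MCP-1 levels measured by ELISA. Bidirectional curve fitting relative to DMSO negative control as baseline.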

Read-out in experiment [15]: Matrix Metallopeptidase 9 (MMP9), MMP9 (gene 4318)
The experiment in a line: BSK_KF3CT_MMP9: BioMAP Diversity Plus: KF3CT Assay for Matrix Metallopeptidase 9 (MMP9) Biomarker Activity (AID 2283074).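 For AC50: MMP9 protein level quantified by ELISA in the co-culture.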 As to conditions: primary human keratinocytes with fibroblasts; actives raise or lower the signal. The essentials: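 Human keratinocyte/foreskin fibroblast co-culture; compound added; 24 h; MMP-9 by ELISA; bidirectional fit vs DMSO baseline.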

Read-out in experiment [16]: urokinase plasminogen activator (uPA), PLAU (gene 5328)
The experiment in a line: BSK_KF3CT_uPA: BioMAP Diversity Plus: KF3CT Assay for urokinase plasminogen activator (uPA) Biomarker Activity (AID 2283075). As to conditions: primary human keratinocytes with fibroblasts; actives raise or lower the signal. A digest of the protocol: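 ELISA readout of uPA, analyzed for signal gain or loss relative to DMSO, from a human primary keratinocyte–foreskin fibroblast co-culture measured 24 h after chemical treatment.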

Read-out in another experiment: CD40, CD40 (gene 958)
Description: BSK_LPS_CD40: BioMAP Diversity Plus: LPS Assay for CD40 Biomarker Activity (AID 2283076). Particulars: primary human HUVEC with PBMC; actives raise or lower the signal. The essentials: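 Primary human umbilical vein endothelial cells co-cultured with peripheral blood mononuclear cells, LPS-stimulated, were dosed with chemical and read 24 h later. CD40 levels were measured by ELISA and fitted bidirectionally against DMSO as negative control and baseline.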

Read-out in experiment [17]: E-selectin (Homo sapiens) (UniProt P16581)
Description: BSK_LPS_Eselectin: BioMAP Diversity Plus: LPS Assay for Eselectin Biomarker Activity (AID 2283077). Particulars: primary human HUVEC with PBMC; actives raise or lower the signal. The essentials:
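Human umbilical vein endothelial cells co-cultured with peripheral blood mononuclear cells under LPS stimulation; E-selectin measured by ELISA 24 h after chemical dosing. Activity fitted bidirectionally against DMSO as negative control and baseline.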

Read-out in experiment [18]: Interleukin-8 (IL8), CXCL8 (gene 3576)
The experiment in a line: BSK_LPS_IL8: BioMAP Diversity Plus: LPS Assay for Interleukin-8 (IL8) Biomarker Activity (AID 2283078). As to conditions: primary human HUVEC with PBMC; actives raise or lower the signal. A digest of the protocol:
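Human umbilical vein endothelial cells co-cultured with PBMC were stimulated with LPS; IL-8 levels were measured by ELISA 24 h after chemical dosing. Activity was fitted bidirectionally against DMSO as negative control and baseline.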

Experiment [19] in a line: BSK_LPS_SRB: Viability Assessment in the BioMAP Diversity Plus: LPS Assay (AID 2283079).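 Note: total protein by sulforhodamine B absorbance as a cytotoxicity measure; measured one day after compound addition; fitted in both directions against DMSO so loss or gain of signal counts.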 Particulars: primary human HUVEC with PBMC. The essentials: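 Human umbilical vein endothelial cells co-cultured with PBMC (LPS system) were dosed for 24 h. Total protein was stained with 0.1% sulforhodamine B after 10% TCA fixation, read at 560 nm, and fitted bidirectionally against DMSO baseline.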

Values joined by “and” are separate entries in the source; they are usually repeats but may differ in a detail not shown here. Equal values may be shown once. More than one record can exist for a structure, and the calls need not agree. Active and inactive are the calls of the source. Rule for the calls: active = hit-call score of the fitted dose curve at least 0.9, where 1 is the maximum; inactive = score below 0.9.

By AC50 is commonly meant the midpoint of the concentration-response curve, whichever way the signal moves.

E-selectin (Homo sapiens), sequence (P16581 whole entry, looked up): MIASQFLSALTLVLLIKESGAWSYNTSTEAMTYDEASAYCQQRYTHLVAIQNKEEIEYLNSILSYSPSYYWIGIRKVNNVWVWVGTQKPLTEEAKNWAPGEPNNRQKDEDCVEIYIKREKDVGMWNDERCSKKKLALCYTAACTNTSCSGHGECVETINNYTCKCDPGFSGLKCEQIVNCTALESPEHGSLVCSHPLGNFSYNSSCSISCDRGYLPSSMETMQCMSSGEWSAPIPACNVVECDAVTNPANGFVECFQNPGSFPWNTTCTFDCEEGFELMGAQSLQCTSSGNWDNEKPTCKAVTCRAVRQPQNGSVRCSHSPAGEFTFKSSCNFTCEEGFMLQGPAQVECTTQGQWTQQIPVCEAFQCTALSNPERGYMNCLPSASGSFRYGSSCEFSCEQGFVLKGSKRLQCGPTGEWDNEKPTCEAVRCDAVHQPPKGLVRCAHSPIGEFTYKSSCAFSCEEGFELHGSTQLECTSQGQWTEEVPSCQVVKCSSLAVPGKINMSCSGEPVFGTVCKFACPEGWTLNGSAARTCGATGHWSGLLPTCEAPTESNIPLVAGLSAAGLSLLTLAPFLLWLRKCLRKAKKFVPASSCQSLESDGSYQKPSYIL

Consider `CCOP(=S)(NC(C)C)Oc1ccccc1C(=O)OC(C)C` (stereo unspecified), for which the result in [1], in experiment [2], in experiment [3], in [4], in experiment [5] and in experiment [6] was inactive. Also, the outcome in experiment [8], in [9], in [10], in [11], in experiment [12] and in experiment [13] was inactive. Moreover, the outcome in [14] is “inactive”; in experiment [15], “inactive”; in [16] it was “inactive”; with CD40, CD40 (gene 958), “inactive”; in experiment [17] it was “inactive”; in [18], “inactive”. Also, the result in [19] was inactive. In experiment [7], the AC50 is 257 nM (active).

Consider `O=P1(N(CCCl)CCCl)NCCCO1` (stereo unspecified), for which the result in experiment [1], in [2], in experiment [3], in experiment [4], in experiment [5] and in experiment [6] was inactive. The outcome in experiment [7], in experiment [8], in [9], in experiment [10], in [11] and in [12] was inactive. Moreover, the outcome in experiment [13] is “inactive”; in experiment [14], “inactive”; in experiment [15], “inactive”; in the experiment with CD40, CD40 (gene 958) it was “inactive”; in [17] it was “inactive”; in experiment [18], “inactive”. Besides, the result in [19] was inactive.

As to `O=C(O)C=CC(F)(C(F)(F)F)C(F)(F)F`, the outcome in experiment [1], in experiment [2], in experiment [3], in [4], in experiment [5] and in [6] was inactive. Moreover, the outcome in [7], in [8], in [9], in experiment [10], in experiment [11] and in experiment [12] was inactive. For the same molecule, the outcome in [14] was “inactive”; in experiment [15], “inactive”; with CD40, CD40 (gene 958), “inactive”; in experiment [17] it was “inactive”; in [18], “inactive”; in experiment [19], “inactive”.

On to `CCOP(=S)(OCC)SCSCC`, for which the result in [1], in experiment [2], in experiment [3], in [4], in experiment [5] and in experiment [6] was inactive. Moreover, the outcome in [7], in [8], in experiment [9], in experiment [10], in experiment [11] and in experiment [12] was inactive. In addition, the outcome in experiment [13] was “inactive”; in experiment [14] it was “inactive”; in experiment [15], “inactive”; in [16], “inactive”; with CD40, CD40 (gene 958) it was “inactive”; in [17], “inactive”. For the same molecule, the result in [18] and in [19] was inactive.

Consider `CC(Cl)CN(C)C` (stereo unspecified), for which the result in experiment [1], in [2], in [3], in [4], in experiment [5] and in experiment [6] was inactive. The outcome in experiment [7], in experiment [8], in experiment [9], in experiment [10], in [11] and in experiment [12] was inactive. Further, the outcome in [13] was “inactive”; in experiment [14], “inactive”; in [16], “inactive”; with CD40, CD40 (gene 958), “inactive”; in experiment [17], “inactive”; in experiment [18] it was “inactive”. Moreover, in [19], the result was inactive. Further, the AC50 in experiment [15] was 88.9 nM (active).

Regarding `C=CC(=O)OCC(F)(F)C(F)F`, the AC50 is 22.8 µM (active) and 23 µM (active) in [1]; 30 µM (active) and 31.7 µM (active) in [3]; 36.7 µM (active) and 38.4 µM (active) in [4]; 4.6 µM (active) in experiment [5]; 24 µM (active) and 19.9 µM (active) with CD40, CD40 (gene 958); 45.9 µM (active) and 47.4 µM (active) in [17]. In [18], the AC50 was 49 µM (active) and 30 µM (active). In addition, the outcome in experiment [2], in experiment [5], in experiment [7], in experiment [8], in experiment [9] and in experiment [10] was inactive. Besides, the result in experiment [11], in experiment [12], in [14], in [15], in experiment [16] and in experiment [19] was inactive.
